# Test results as given in the supplement of paper PMC11417369.
# Whole data set: some 25,000 sequences, median “ln(normalized median fluorescence intensity)” near 9.3, cut for the highest 2% near 10. What follows is part of a selection rich in the highest values, with near analogues and random picks from the rest.
# System: PF3D7_0420300 AP2 domain 1 (GST-tagged)
# Experiment: gcPBM binding intensity (ln(normalized median fluorescence intensity)); higher = stronger DNA binding
# Method in brief: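 After 1 h on an Agilent 4 × 180k array of primer-extended double-stranded 36-bp intergenic genomic probes and negative controls, bound GST-tagged P. falciparum DNA-binding domains were detected with Alexa488 anti-GST antibody and scanned at 488 nm. The domains had been expressed in E. coli, and binding took place in 1× PBS with 1% milk, 0.2 mg/ml BSA, 0.5% salmon testes DNA and 0.03% Triton X-100. Binding intensity is the highest Masliner-normalised natural-log median intensity across replicate spots of either probe orientation.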
row,Sequence,gcPBM binding intensity (ln)
1,GATATATAAATAAATACACACATAAAATAGAAATAT [CACACA_site6881],9.93
2,TTTTATAATTTATCTAAAAAAAAATAAAATAAAATG [TGCATGCA_negctrl_site429],8.67
3,TATATACACAGACACACACACACATACACGCACATA [CACACA_site6909],10.3
4,TAAAAAAAATAGCATACACACATATATACCTATATA [CACACA_site4535],9.72
5,ATCGTTATATAATGTTGTACTTGTTATATATATATA [XGTACX_site7582],9.7
6,ACTGTGGGAATAACCACACACACACCCACATATATA [CACACA_site3542],10
7,GTACACATATATATATATATATATATATATATATAT [CACACA_negctrl_site800],9.25
8,GTAGAAAGAAAAATTAGTACTTAAATATTATAAAAA [XGTACX_site8458],9.11
9,TAAAAATATATATGATTGCACTTAGGACAATATATA,9.14
10,TTAAACATATATTAAGCACACACAAACAAAAAAACA [CACACA_site8816],9.9
11,GTATAATATGAACACACACACACACGCAAAAAAAAA [CACACA_site7036],10.1
12,ATAACAAAATAAAACACACACACAAATGTACAGATA [CACACA_site5358],10.3
13,GATGTGTAAATAAGGATATATAACAATCAACAAAAC [XGTACX_negctrl_site494],9.72
14,CAAAAAATTCAACACACACACACACCGATAAATAAA [CACACA_site8330],10.2
15,TATATTTTCTATAGGTGTACTCCACATGCGGTGTTA [XGTACX_site7471],9.08
16,AAAAAAAAAAAATACACACAAACACAAATTAAATAA [CACACA_site3809],9.88
17,CTTACCAAAAGACACACACACACAAGATATATAAAT [CACACA_site6964],10.2
18,TGTAGTCTGGAGAAAAGTACATAGTATCTGGTAACA [XGTACX_site4940],9.2
19,AATAATGAATACACATGTACAAAAATTTTTCTTACT [XGTACX_site1962],9.41
20,TTAAACTTGAAACACACACACACACCCATATAAAAA [CACACA_site758],10.1

row,Sequence,gcPBM binding intensity (ln)
1,CACGCACGCAGACACACACACACACGCACATATATA [CACACA_site6303],10.3
2,ATAGTAATAGAATGATTGCACTTAAATTTTCCCTCT,9.19
3,ATAAATATCATATATATACACACGTAATACATAATA [CACACA_site4001],9.56
4,TACAAACACCCATATACACACAAAAAAAAAATAAAA [CACACA_site5421],9.55
5,TATCTCATAGTATACACACACACACGCGCACATATA [CACACA_site6917],10.3
6,CTTTTTAATGAATACACACACACACCGATATATATA [CACACA_site5296],10.1
7,AACATTATAAGACACACACACACATATATATATATA [CACACA_site8259],10.1
8,AGTGGACTTTTTTTTTTTTTTTTTTTTTTTTTATTA [CACACA_negctrl_site547],9.2
9,GTTAATATTTTTGGGGGTACTTAAAAAAAAAAAAAA [XGTACX_site1477],9.22
10,GGCATACACGAACACACACACACACGCACATATATA [CACACA_site6426],10.3
11,AGTATACACAGACACACACACACATATATATATATA [CACACA_site8510],10.2
12,TATATTATTTATTAGACACACATTATTAAAATATTT [CACACA_site4737],9.19
13,TATAGTTCTTCTATTTGTACATATATTATTATTTAA [XGTACX_site895],9.26
14,AAAAGGAACAGACACACACACATATATAAATATGTA [CACACA_site7656],9.97
15,GACATTGATACCAGTAGTACCTATAGATGTTTGTTT [XGTACX_site5736],9.55
16,ATTATGTGCCAATACACACACACATATATATATATA [CACACA_site468],9.9
17,TCATAAATGAAACACACACACACATCTGGATACCCC [CACACA_site3332],10.1
18,AATAGAGTTGAATGCACACATACAAATTTTTAGTTT [CACACA_site3564],9.33
19,CACACGCACAGACACACACACACATATAAATATGTA [CACACA_site6300],10.1
20,ATTATGCACAGACACACACACACACTACTAAAAAAT [CACACA_site7252],10.1

row,Sequence,gcPBM binding intensity (ln)
1,CACAAACAAAAACACACACACACACCCACAAAAATG [CACACA_site2429],10.1
2,TATACACATAGACACACACACAAAAAAAAAAAAAAA [CACACA_site6338],9.73
3,ATATTTACTCACGTCTTGCACTGAGCAAGCATTATA,9.02
4,AAAATACATAGACACACACACACACGGATATAAATA [CACACA_site7643],10.2
5,ATTATTAAGTTTCACAAGAACATTGTTAACAATTTT [CACACA_negctrl_site1128],9
6,TAAATATATATATACACACACATACACAAAAAAAAA [CACACA_site3580],10.1
7,CGCACCCACAGACACACACACACATATATATATATA [CACACA_site2202],10.2
8,AAATAAATAATAAATAAATAAATAAAATACCAAATA [GTGCAC_negctrl_site620],9.6
9,TGTTTGTAATTATGTATGCACTTTTTTGTATGTGTG [GTGCAC_site9668],9.58
10,GATTAAAATCAAAGGTGTACGCACAAATAAGTCCCA [XGTACX_site4360],9.3
11,GAAATAGAGAAACACACACACATATATTTATGTATT [CACACA_site3967],9.99
12,GTAATACCCAAACACACACACATACCCATATATATA [CACACA_site5510],10
13,TAAATGTAAAACGAAATGCACACTATGGAAAATATA [CACACA_site724],9.66
14,ACATCGATTTATATTCTGCACTGAAGAAACTACAAC [GTGCAC_site9967],9.32
15,TATTTTTATATAATGTGTACTTATACCTTATTTTTT [XGTACX_site1658],9.3
16,AAAAAAAAAAAACACACACACACACCGATACATACA [CACACA_site8849],10.3
17,AAAAAATATATATATATATATATGTAATATTTTTTT [XGTACX_negctrl_site439],9.07
18,ATTATCTATCGTTTTTGTACTTACACCTTAATACAA [XGTACX_site7337],9.58
19,TATATAAAAATATACACACACAAATGTATATATATA [CACACA_site220],9.68
20,TGCACGCACAGACACACACACAACTAAAAAATAATG [CACACA_site7250],9.72
